Experimental data: PubChem BioAssay AID588720 (NMMLSC, 2011)
Measured potencies and affinities stand elsewhere. The source made the active and inactive calls.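 How the source made its calls: active means good curve fit with EC50 under 10 µM, EC50 error below a tenth of EC50, span above a set limit; inactive means the rest.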

molecular target: Beta-adrenergic receptor kinase 1 (Homo sapiens) (UniProt P25098); assay: blockers of aptamer binding to GRK2 – biochemical, flow cytometry beads, FAM-aptamer, powder set 1, dose response (AID 588720); conditions: biotinylated GRK2 beads, FAM-aptamer displacement; series mostly up to 100 µM
Sequence (P25098 whole entry, looked up): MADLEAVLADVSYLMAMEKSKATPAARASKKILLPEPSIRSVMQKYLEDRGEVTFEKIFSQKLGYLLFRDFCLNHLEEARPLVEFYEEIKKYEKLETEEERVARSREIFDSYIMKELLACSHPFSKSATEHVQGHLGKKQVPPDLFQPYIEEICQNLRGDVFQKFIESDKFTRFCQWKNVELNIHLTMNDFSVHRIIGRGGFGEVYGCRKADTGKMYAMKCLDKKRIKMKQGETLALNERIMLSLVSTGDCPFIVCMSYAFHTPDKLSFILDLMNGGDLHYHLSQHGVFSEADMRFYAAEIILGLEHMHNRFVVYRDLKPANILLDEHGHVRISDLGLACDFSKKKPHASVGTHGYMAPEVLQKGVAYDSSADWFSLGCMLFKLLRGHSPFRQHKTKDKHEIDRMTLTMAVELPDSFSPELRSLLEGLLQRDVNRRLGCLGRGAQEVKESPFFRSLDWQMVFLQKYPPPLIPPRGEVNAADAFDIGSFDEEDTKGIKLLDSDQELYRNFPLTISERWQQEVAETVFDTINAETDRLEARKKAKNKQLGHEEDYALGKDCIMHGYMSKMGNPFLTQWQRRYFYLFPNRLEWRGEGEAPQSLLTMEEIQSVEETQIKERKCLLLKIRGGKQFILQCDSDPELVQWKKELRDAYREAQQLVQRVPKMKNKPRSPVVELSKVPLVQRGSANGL

| Compound | outcome |
| --- | --- |
| O=C(CN1CCc2ccccc21)NC(=O)NCc1ccccc1 | inactive |
| Cc1cc2ccccc2n1CCNC(=O)c1cccs1 | inactive |
| Cc1cc2ccccc2n1CCNC(=O)C(C)Oc1ccccc1 (configuration not stated) | inactive |
| O=C(O)C1CC(=O)N(c2ccc3c(c2)OCCO3)C1 (configuration not stated) | inactive |
| COC(=O)c1ccccc1NC(=O)CCS(=O)(=O)c1ccc(Br)s1 | inactive |
| Cc1ccc(CCNC(=O)CCS(=O)(=O)c2ccc(Br)cc2)cc1 | inactive |
| CC(=O)N1CCN(Cc2nc3cc(Cl)ccc3c(=O)[nH]2)CC1 | inactive |
